In all, about 43,000 compounds went through this assay and about 200 (0.47%) were called active. Roughly 12% stayed inconclusive and do not appear here. Calls follow the shape of the dose curve; as a rule, active = well fitted cell-killing curve with a large enough effect; inconclusive = small, poorly fitted or top-dose-only effect, or effect the other way; inactive = flat fitted curve, though single readings scatter. Many of the other results were omitted from the sample, so actives are more common in it than they were.
Assay: Cell viability qHTS assay in S16 Pmp22-F2sN cells; also: nearly all actives have a fitted effect of over 65% in size
Details: S16 Pmp22-F2sN Schwann cells (luciferase reporters placed in the Pmp22 gene) viability, CellTiter-Glo, 24 h; series mostly up to 57.5 µM; activity change, negative = cytotoxicity: at the top concentration
Text: Assay Provider: Jim Inglese Ph.D. National Center for Advancing Translational Science, National Institutes of Health, Rockville, MD CMT is a heterogeneous group of neurological disorders that affect approximately 1 in 2,500 people. In particular, the most common form of CMT, CMT1A is genetically linked to the duplication of the PMP22 gene which leads to Schwann cell overexpression, thus manifesting itself as a typical case of dose-sensitive diseases. To identify small molecule compounds that can mediate the expression of PMP22 we developed a phenotypic assay screening strategy by utilizing genome editing techniques to construct Schwann cell lines containing novel reporter technology to monitor the transcriptional or translational regulation of PMP22. For high sensitivity we use a bioluminescent reporter system embedded in the 3' UTR of the PMP22 gene (S16(c9) Pmp22-F2sN) to identify compounds that inhibit gene expression. […] We can further discriminate the effect of all transcriptionally active molecules on PMP22 translation or stability with an assay that incorporates a short NLuc peptide (HiBiT) at the C-terminus of expressed PMP22 (S16(f8) PMP22-HiBiT) allowing alpha complementation and luminescence detection of membrane-associated PMP22 protein. These assays were screened against the NCATS Sytravon Library Collection. Miniaturization of these assays to 1536-well plate format for quantitative high throughput screening (qHTS) yielded rich data sets immediately from the qHTS assay (S16(c9) Pmp22-F2sN), when compared with data from a cell viability assay (Cell TiterGlo) to identify compounds that decreased the output signals through cellular toxicity to streamline the selection process of actives for subsequent characterization using the HiBiT assay (S16(f8) PMP22-HiBiT).
Cell viability assay in S16 Pmp22-F2sN cells PROTOCOL TABLE (format as described by Inglese J, Shamu CE and Guy RK. 2007) SEQUENCE No. (e.g., 1, 2, 3, etc.); […] (e.g., Cells, Incubation, Reagent, etc.); VALUE and DESCRIPTION. 1. Cells. Add 500-1,000 cells in 4 uL in growth media (DMEM High Glucose, No Phenol Red media + 10% heat-inactivated FBS + 1% Pen/Strep supplemented media) per well into Greiner 1536-well white/solid bottom high base, TC-treated plates. 2. Compounds. Library compounds and controls added at 23nL per well, transferred by Pin Tool. 3. Incubation. Incubate plates at 37C, 5% CO2, 95% RH for 24 h. 4. Reagent. Add 3uL CellTiter-Glo per well of Greiner 1536-well plates. 5. Incubation. Incubate plates at room temperature for 15 min., protect from light. 6. Detector. FLuc luminescence measured using CCD-based camera (Viewlux). NOTES (numbers refer to Sequence numbers above; values are from representative experiments) 6. Luminescence Read: Clear filter; Exposure = 1 sec, Gain = High, Speed = Slow, Binning = 2X REFERENCES: 1. Inglese J, Shamu CE and Guy RK, Reporting data from high throughput screening of small molecule libraries, Nature Chemical Biology, 2007, 3(8): 438-441. doi.org/10.1038/nchembio0807-438 2. Yasgar A, Shinn P, Jadhav A, Auld DS, Michael S, Zheng W, Austin CP, Inglese J and Simeonov A, Compound Management for Quantitative High-Throughput Screening. J. Assoc. Lab. Auto., 2008, 13: 79-89. doi: 10.1016/j.jala.2007.12.004
% is scaled to controls: 0 for no effect and ±100 for the full control effect; potency is read from the fitted curve at half-maximal effect.

| Structure (SMILES) | activity change, negative = cytotoxicity | Potency |
| --- | --- | --- |
| Cc1ccccc1NC(=O)Cn1c(=O)n(CC2CCC(C(=O)NCCc3ccccc3)CC2)c(=O)c2ccccc21 (stereo unspecified) | 16.1% (inactive) | – |
| COC(=O)c1ccc(-c2nc3cc(NC(C)=O)ccc3o2)cc1 | 5.12% (inactive) | – |
| CCCCN(C)c1nnc(NC(=O)Nc2ccc(Br)c(C)c2)s1 | 7.82% (inactive) | – |
| COc1ccc(OC)c(CNC(=O)CN2C(=O)CCn3nc(-c4cn(C)c5ccccc45)cc32)c1 | 2.98% (inactive) | – |
| CCN1CCC(N(Cc2ccc(F)cc2)C(=O)Nc2cc(C)ccc2C)CC1 | -12.8% (inactive) | – |
| COc1cccc(N2CCN(S(=O)(=O)c3cc(Br)cc4c3N(C(=O)C3CC3)CC4)CC2)c1 | 19.5% (inactive) | – |
| COc1ccc(C2NC(=O)N(C)C3=C2C(=O)N(c2ccc(C(=O)O)cc2)C3)cc1 (stereo unspecified) | 8.03% (inactive) | – |
| CCCc1cc(=O)n2[nH]c(NCc3ccc(CC)cc3)nc2n1 | -6.76% (inactive) | – |
| O=C(Cn1ncn2nc(-c3cccs3)cc2c1=O)NCc1cccc(Br)c1 | -7.84% (inactive) | – |
| COc1ccc(C2=CC(c3ccccc3Cl)n3nc(-c4ccc(Cl)cc4)nc3N2)cc1 (stereo unspecified) | -1.8% (inactive) | – |
| COCCN(Cc1ccco1)C(=O)Cn1ncc2c([nH]c3ccccc32)c1=O | 0.904% (inactive) | – |
| Cc1cc(F)ccc1NS(=O)(=O)c1ccc(-n2cccn2)cc1 | -14.3% (inactive) | – |
| CCOC(=O)c1c(NC(=O)/C=C/c2ccc(OC)cc2)sc2c1CCC(C)C2 (stereo unspecified) | 2.92% (inactive) | – |
| Cc1ccc(CN2CCc3nc(N4CCN(C)CC4)ncc3C2)cc1 | 1.27% (inactive) | – |
| Cc1ccc(CSc2oc(-c3cccs3)nc2S(=O)(=O)c2ccc(C)cc2)cc1 | 17.9% (inactive) | – |
| Cc1cc(C)c2oc(C(=O)Nc3ccc(S(=O)(=O)N4CCCCCC4)cc3)cc(=O)c2c1 | 11.6% (inactive) | – |
| CCN(Cc1ccccc1)S(=O)(=O)c1ccc2c(c1)CCCN2C(C)=O | -7.49% (inactive) | – |
| Cc1ccccc1NC(=O)Cn1c(=O)n(Cc2ccco2)c(=O)c2ccc(C(=O)NC3CCCC3)cc21 | 7.6% (inactive) | – |
| O=C(NCCc1ccc(Cl)cc1)c1ccc2c(c1)N(Cc1ccc(F)cc1)C(=O)CS2 | -25.4% (inactive) | – |
| COc1ccc(N2CCN(c3nc(-c4ccccc4F)nc4ccccc34)CC2)cc1 | -1.56% (inactive) | – |
| Cc1ccc2[nH]c3c(=O)n(CC(=O)NC(C)C)ncc3c2c1 | 17.3% (inactive) | – |

| Structure (SMILES) | activity change, negative = cytotoxicity | Potency |
| --- | --- | --- |
| Cc1c(CNC2CCCCC2)c(C(=O)O)c(C)n1Cc1cccc(Cl)c1 | 22.4% (inactive) | – |
| CC(=O)Nc1cccc(NC(=O)CSc2nccn2Cc2ccc3c(c2)OCO3)c1 | 5.54% (inactive) | – |
| Cc1c(NS(=O)(=O)c2ccc(Cl)cc2)c(=O)n(-c2ccccc2)n1C | 3.6% (inactive) | – |
| CC1=C(C(=O)Nc2ccccc2)C(c2ccc(C)cc2)n2nc(SCc3ccccc3C)nc2N1 (stereo unspecified) | 3.66% (inactive) | – |
| Cc1cccc(C(=O)N2c3nc(-c4ccco4)nn3C3(CCCCC3)[C@@H]3CCCC[C@@H]32)c1 | 3.56% (inactive) | – |
| O=C(NCC12CC3CC(CC(C3)C1)C2)c1cc2nc(-c3ccccc3)cc(C(F)(F)F)n2n1 | 14.3% (inactive) | – |
| O=C(Nc1ccc(Br)cc1)c1cc2nc(-c3ccccc3)cc(-c3ccccc3)n2n1 | 5.96% (inactive) | – |
| CCN(CC)S(=O)(=O)c1ccc2c(c1)nc(CN(C)C(=O)Nc1ccc(Cl)cc1)n2C | -1.34% (inactive) | – |
| Cc1cccc(C)c1Nc1c(-c2ccccc2O)nc2ncccn12 | -10.5% (inactive) | – |
| COc1ccc2c(c1)c(=O)c(C(=O)c1ccccc1)cn2CC(=O)Nc1ccc2c(c1)OCCO2 | -17.2% (inactive) | – |
| Cc1c(Cl)cccc1NC(=O)CCS(=O)(=O)c1ccc2c(c1)oc(=O)n2C | -29% (inactive) | – |
| COc1ccccc1C(=O)Nc1c(C(=O)Nc2ccc(C)cc2)oc2ccccc12 | 8.02% (inactive) | – |
| CC1CCCCN1CC(=O)N1CCCc2c1c(=O)oc1ccc(OCc3ccccc3)cc21 (stereo unspecified) | 0.438% (inactive) | – |
| Cc1ccc(NC(=O)c2oc3ccccc3c2NC(=O)Cc2cccs2)cc1 | 10.9% (inactive) | – |
| Cc1c(Cl)cccc1NC(=O)C(=O)NCCc1csc2nc(-c3ccccc3F)nn12 | -22.5% (inactive) | – |
| Cc1cc(C)c(NC(=O)c2cc3sc(Cl)cc3n2C)c(C)c1 | -0.729% (inactive) | – |
| CC(C)(C)c1ccc(S(=O)(=O)N2CCN(C(=O)c3cc(-c4ccc(Br)cc4)n[nH]3)CC2)cc1 | 2.31% (inactive) | – |
| COc1ccccc1CNC(=O)NCc1noc2ccc(C)cc12 | -2.92% (inactive) | – |
| O=C(COc1ccccc1)OCc1cc(=O)n2nc(-c3cccs3)sc2n1 | 0.234% (inactive) | – |
| Cc1cccc(-n2ccnc2SCC(=O)Nc2cccc3ccccc23)c1C | -23% (inactive) | – |
| CCS(=O)(=O)N1CCc2cc(C(=O)N3CCN(c4ccccc4OC)CC3)ccc21 | -23.9% (inactive) | – |

| Structure (SMILES) | activity change, negative = cytotoxicity | Potency |
| --- | --- | --- |
| CN(C(=O)CSc1nnc(NC(=O)Nc2ccccc2)s1)c1ccccc1 | -10% (inactive) | – |
| CCN(CCCNC(=O)Cn1ncc2c3ccccc3n(C)c2c1=O)Cc1ccccc1 | 3.84% (inactive) | – |
| CCC(=O)N1CCc2cc(S(=O)(=O)NC(C(=O)Nc3ccc(C(C)=O)cc3)C(C)C)ccc21 (stereo unspecified) | 1.35% (inactive) | – |
| CC(NC(=O)CCc1cn(Cc2ccccc2Cl)c2ccccc12)c1ccccc1 (stereo unspecified) | -3.26% (inactive) | – |
| CCc1nc2cccnc2n1-c1ccc(CC(=O)Nc2c(C)cccc2C)cc1 | -4.84% (inactive) | – |
| CCCCN(CCCNC(=O)c1cc(Nc2ccccc2OC)nc2ccccc12)c1ccccc1 | 9.74% (inactive) | – |
| Cc1cccc(N2CCN(C(=O)c3cnc(N4CCCC4)nc3C)CC2)c1C | -0.0488% (inactive) | – |
| CCOc1ccccc1NC(=O)Cn1c(=O)n(Cc2ccccc2)c(=O)c2c(C)c(C(=O)N(C)C)sc21 | 5.8% (inactive) | – |
| COc1ccc(Cl)cc1NC(=O)CCn1c(=O)c2cccn2c2ccccc21 | 8.71% (inactive) | – |
| COc1ccc(CCNc2nc3c(-c4cccc(F)c4)nnn3c3ccccc23)cc1OC | -1.72% (inactive) | – |
| CCN(CCCNC(=O)c1cc2cc3cc(OC)ccc3nc2s1)c1ccccc1 | -0.951% (inactive) | – |
| O=C(NCCc1ccccc1)c1cnc2sc(N3CCCC3)nn2c1=O | 13.1% (inactive) | – |
| CC(C)S(=O)(=O)c1oc(-c2ccc(F)cc2)nc1S(=O)(=O)c1ccc(F)cc1 | – | 3.16 µM (active) |
| CC(C)CC(NS(=O)(=O)c1ccc2c(c1)oc(=O)n2C)C(=O)NCc1ccccc1Cl (stereo unspecified) | -2.2% (inactive) | – |
| Cc1ccc(S(=O)(=O)n2nc(-c3ccc(Cl)cc3)nc2NCc2ccccc2)cc1 | -13.1% (inactive) | – |
| O=C(CSc1n[nH]c(-c2ccccc2)n1)N1CCCCC1 | 3.55% (inactive) | – |
| CC1CCN(C(=O)Cn2c(=O)n(-c3ccc(Cl)cc3)c(=O)c3c4c(sc32)CCC4)CC1 | 16.3% (inactive) | – |
| CCOc1ccc(N(Cc2ccccc2)C(=O)c2nc(SCC)ncc2Cl)cc1 | -13.1% (inactive) | – |
| CCCNC(=O)CCC(=O)N1Cc2ccccc2Oc2ncccc21 | 0.274% (inactive) | – |
